# The list is not random: actives were taken first. Their share in the collection is about 4.8%.
# ATXN2 expr inh = inhibitors of ATXN2 expression. HEK-293 ATXN2-luciferase reporter, luminescence, 24 h. Potency, µM (top dose mostly 57 µM), inactives show at the top dose activity change, negative = inhibition, hits mostly inhibitors. actives 0.72% (n = 360,000). AID 1745845; further: potency means the concentration at half of the fitted maximal effect; on the % scale 0 is the no-effect control and ±100 the full control effect; nearly all actives have a fitted effect of over 55% in size
#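 ATXN2-luciferase reporter cells (luciferase flanked by upstream and downstream ATXN2 gene portions) were treated 24 h at 37 °C with compounds at up to 57 uM. SteadyGlo luminescence gave expression; GF-AFC fluorescence gave viability.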
# USP1-UAF1 inh = blocks the human USP1/UAF1 deubiquitinase complex; O94782; recombinant USP1/UAF1, Ub-Rhodamine cleavage fluorescence; Potency, µM (series often up to 57.1 µM), without a hit: top-dose activity change, negative = inhibition, usual class: inhibitors; actives 0.23% (n = 390,000); further: potency means the concentration at half of the fitted maximal effect; on the % scale 0 is the no-effect control and ±100 the full control effect; nearly all actives have a fitted effect of over 60% in size
#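 USP1/UAF1 complex (1 nM) preincubated 15 min at room temperature with compound, then Ub-Rho substrate (150 nM final) added. Kinetic fluorescence at 480/540 nm over 6 reads at 60 s intervals; 50 mM HEPES pH 7.8, 0.5 mM EDTA, 0.1 mg/ml BSA, 1 mM TCEP, 0.01% Tween-20.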
# S2 tox = viability counter-screen for ATXN expression inhibitors. S2 cells (HEK-293 line with an ATXN2-luciferase reporter) viability, CellTiter-Fluor protease fluorescence, 24 h. Potency, µM (titrated, usually from 56.7 µM), actives largely listed as cytotoxic. actives 0.49% (n = 400,000); further: potency means the concentration at half of the fitted maximal effect; nearly all actives have a fitted effect of over 40% in size
# IL1B secr inh = inhibitors of inflammasome signaling (IL-1 beta secretion); THP-1 LPS/ATP IL-1B secretion, AlphaLISA, 16 h; active compounds read low; activity change, % at 57.5 µM; actives 4.7% (n = 360,000); AID 743279; in the data active means activity change below about -50%; inconclusive means mostly about -30% to -49%; further: on the % scale 0 is the no-effect control and ±100 the full control effect
#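 Secreted IL-1B measured by AlphaLISA bead assay after 16 h compound exposure of THP-1 cells; compounds (final up to 57.5 uM) added 1 h before LPS (250 ng/mL) and ATP (1.25 mM) stimulation; lower signal means less secretion.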
# USP2a inh = inhibitors of human ubiquitin-specific protease USP2a; O75604; actives 0.01% (n = 330,000); AID 463254; USP2 core, Ub-CHOP2 coupled fluorogenic reporter, 485/531; Potency, µM (titrated, usually from 38.3 µM), for the others: at the top dose activity change, negative = inhibition, actives largely listed as inhibitors;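 further: potency means the concentration at half of the fitted maximal effect; plate controls were DMSO wells for no effect and full inhibition by NEM control for full effect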
# Target sequence (O75604 whole entry, looked up): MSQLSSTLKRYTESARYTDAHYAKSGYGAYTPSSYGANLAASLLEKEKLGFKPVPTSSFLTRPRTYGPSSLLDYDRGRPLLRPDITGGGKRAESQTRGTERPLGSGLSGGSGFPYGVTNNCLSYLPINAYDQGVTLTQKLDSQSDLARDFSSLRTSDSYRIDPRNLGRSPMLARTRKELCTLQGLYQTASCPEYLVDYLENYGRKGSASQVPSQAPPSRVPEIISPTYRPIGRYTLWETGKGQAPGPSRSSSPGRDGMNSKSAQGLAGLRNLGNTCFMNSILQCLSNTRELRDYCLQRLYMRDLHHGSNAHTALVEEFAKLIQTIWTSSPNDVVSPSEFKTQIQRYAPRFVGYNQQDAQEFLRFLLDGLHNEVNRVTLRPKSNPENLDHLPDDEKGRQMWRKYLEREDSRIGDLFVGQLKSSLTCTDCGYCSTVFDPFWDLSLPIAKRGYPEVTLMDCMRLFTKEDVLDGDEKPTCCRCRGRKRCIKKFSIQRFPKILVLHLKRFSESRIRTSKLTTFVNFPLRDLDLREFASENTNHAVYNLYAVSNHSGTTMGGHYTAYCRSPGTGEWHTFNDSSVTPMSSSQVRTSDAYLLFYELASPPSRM
#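 USP2 core (10nM final) preincubated 30min RT with compound in 20mM Tris-HCl pH 8.0, 2mM CaCl2, 2mM beta-mercaptoethanol, 0.05% CHAPS; 25nM Ub-CHOP2 plus 25nM reporter substrate added, fluorescence (Ex485/Em531) read after 60min.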
# Active calls of the source: *; i = inactive; ? = inconclusive; nt = no result shown; [ ] = remark or other dose. Unless noted, the call rests on the fitted dose curve; in most records, active means well fitted curve in the direction sought with a large enough effect; inconclusive means small, poorly fitted or top-dose-only effect, or another doubt; inactive means no such curve, though single readings can be large; an effect the other way counts as inactive or inconclusive.
SMILES,ATXN2 expr inh,USP1-UAF1 inh,S2 tox,IL1B secr inh,USP2a inh
COCCCN1C(=O)C(CC(=O)NCC2CCCCC2)CC(C(=O)N(C)C)=C1C (centres undefined),9%,-13%,i,16,nt
COc1cc(/C=C/C(=O)c2ccc(NS(=O)(=O)c3ccc(C)cc3)cc2)cc(OC)c1O,?,-7%,?,-103*,0%
COc1ccc(-n2c(CNc3ccc(C)cc3)nnc2SCC(=O)Nc2nc(-c3ccccc3)cs2)cc1,18µM*,-5%,22µM*,40,2%
COc1cc(/C=C2\SC(N)=NC2=O)ccc1O,?,-23%,?,-83*,4%
O=C(O)c1ccccc1Nc1cccc(OCc2ccc3ccccc3n2)c1,5%,-13%,i,38,-9%
CC1(C)S[C@@H]2[C@H](NC(=O)Cc3ccccc3)C(=O)N2[C@H]1C(=O)O (tested in a mixture with another compound),8%,nt,i,nt,nt
Fc1ccc(-c2nn(-c3ccccc3)cc2CNCc2ccccc2)cc1,2%[11.3 µM],-27%,i,-90*,1%
O=C(Nc1nccs1)C(Br)C(Br)c1ccccc1 (centres undefined),-10%,?,?,-86*,1%
C[C@H](CO)N1C[C@H](C)[C@@H](CN(C)S(=O)(=O)c2ccccc2)Oc2c(NC(=O)C3CC3)cccc2C1=O,8%,-1%,i,10,nt
CCOCCCn1c(SCC(=O)Nc2ccc3[nH]c(=O)[nH]c3c2)nc2ccccc2c1=O,1%,-16%,i,-54*,0%
Cc1ccc2ccc(Cl)cc2n1,17%,nt,i,nt,nt
CCC(C)Nc1nc(Cl)nc(N(C#N)CN2C(=O)c3ccccc3S2(=O)=O)n1 (centres undefined),-7%,-6%,i,-66*,0%
CC(C)(C)c1ccc(C(=O)NCCOc2ccccc2F)cc1,13µM*,-25%,i,21,-3%
Cc1cnc(-n2ncc(C(=O)NCCc3cccnc3)c2C)nc1-c1ccc(F)cc1,nt,nt,i,nt,nt
COc1ccc2ccccc2c1CN1CCN(C(=O)c2ccco2)CC1,-27%,-18%,i,-52*,-1%
O=C(NCC(c1ccco1)N1CCCCC1)c1ccc(OCc2ccccc2)cc1 (centres undefined),-15%,-7%,i,14,-1%
CCCCNC(=O)CSc1nc(Cc2ccccc2)nc2ccccc12,42%,-20%,?,-2,3%
COc1ccc(NC(=O)c2cccc(NC(=O)c3ccccc3)c2)cc1,3%,4%,i,?,2%
O=C(Nc1cccc(Cl)c1)N1CCN(C/C=C/c2ccccc2)CC1,nt,-24%,nt,-51*,-5%
O=C(Cn1ncc2c3ccccc3n(Cc3ccc(Cl)cc3)c2c1=O)NC1CCCCCC1,11%,?,i,nt,nt
Cc1ccc2nc(-c3ccncc3)cc(-c3ccccc3)c2c1,-16%,-15%,i,?,-2%
CN1/C(=C\C=C2/SC(=S)N(CC(=O)O)C2=O)C(C)(C)c2ccccc21,nt,25µM*,i,0,?
Cc1cc(-n2c(=O)[nH]c(=O)n(C)c2=O)ccc1Oc1ccc(S(=O)(=O)C(F)(F)F)cc1,nt,nt,i,nt,nt
O=C1CC(c2ccccc2)Cc2[nH]c(=O)c(-c3nc(-c4ccc(Cl)cc4)cs3)cc21 (centres undefined),nt,-16%,nt,nt,nt
C[C@H](CO)N1C[C@H](C)[C@@H](CN(C)S(C)(=O)=O)Oc2ccc(NC(=O)CCN3CCOCC3)cc2C1=O,4%,-19%,i,-4,0%
COCCN(C)C(=O)c1cnn(-c2nccc(-c3cc(C)sc3C)n2)c1C,nt,nt,i,nt,nt
CN1/C(=C\C(=O)COc2ccc3c(c2)OCO3)C(C)(C)c2ccccc21,-10%,?,i,-78*,0%

# Compound activity deposited in PubChem by National Center for Advancing Translational Sciences (NCATS).
